# Shown are actives, neighbours in structure and some others; about 3% of the full set was active somewhere.
# esBAF inh: Bmi1 luciferase reporter increase in mESCs, primary screen, esBAF inhibitor project, mouse ES cells, Bmi1 luciferase knock-in, single point | 24 h; 100% = twice the neutral-well signal | reporter increase, % at 12.5 µM | hit rate 2% among 350,000; in the data active = activation above about 40%; inconclusive = no clear call, values can overlap the other calls;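 also: a rise in the Bmi1 reporter signal indicates esBAF inhibition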
# N-glyco inh: increase of ERlucT glycosylation luciferase signal, primary screen, N-linked glycosylation inhibitor project, D54 ERlucT cells, luminescence, set 2 | reporter increase, % at 12.5 µM | hit rate 0.23% among 360,000 | AID 588692, 2011 | D54 ERlucT glycosylation luciferase reporter, 24 h; percent of 100 nM tunicamycin response;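 active = mean luciferase reporter signal, scaled so untreated is 0 and the glycosylation-blocking control 100, at or above a set limit in every replicate; inconclusive = mean reaches the limit but not every replicate does; inactive = mean below the limit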;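 also: luciferase carries N-glycosylation sites so blocking glycosylation raises the light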
# Wnt bcat act: Wnt/beta-catenin pathway activators, primary screen, cell-based, plate reader, single point; Wnt/beta-catenin reporter cell assay, activator; activation, % at 9.35 µM; hit rate 1.2% among 300,000; in the data active = activation above about 30%, passing the limit was not always enough; inconclusive = no clear call, values can overlap the other calls
# MITF TRPM1 HTS: activators of MITF-driven TRPM1 promoter reporter, primary screen, cell-based, SK-MEL-5, luciferase, single point; SK-MEL-5 TRPM1-promoter luciferase, 24 h; % of positive control, neutral wells = 0; activation, % at 12.5 µM; hit rate 0.75% among 300,000; AID 588334, 2011;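 active = mean activation of at least 80% with every replicate also reaching 80%; inconclusive = mean reaches 80% but some replicate falls short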
# PfHsp90 set2: growth inhibition of PfHsp90-expressing yeast, primary screen, antimalarial PfHsp90 inhibitor project, S. cerevisiae, BacTiter-Glo luminescence, single point, set 2; inhibition, % at 9.4 µM; hit rate 0.32% among 310,000; BacTiter-Glo ATP, 48 h; yeast lacking PDR1 and PDR3 efflux regulators;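 active = every replicate shows inhibition above about 80%, whatever the replicate mean, limit read from the data; inconclusive = mean inhibition reaches the set limit but some replicate falls short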
# Vif imaging: HIV Vif self-association inhibitors, primary screen, imaging, HEK293T, single point | hit rate 0.35% among 340,000 | HEK293T cells, Vif self-association by quenched fluorescence, 24 h | inhibition, % at 7.49 µM | AID 602346, 2012; in the data active = inhibition above about 50%, passing the limit was not always enough; inconclusive = no clear call, values can overlap the other calls; inactive = below about 31%
# Numbers stand for hits; . = inactive; ? = inconclusive; / = no result given.
SMILES,esBAF inh,N-glyco inh,Wnt bcat act,MITF TRPM1 HTS,PfHsp90 set2,Vif imaging
COc1cc2c(cc1OC)C(c1cccs1)N(C(=S)NC(C)C)CC2 (stereo unspecified),/,44.7,.,.,.,.
Cn1cc([N+](=O)[O-])cc1-c1nc2ccccc2n1C,.,.,.,/,.,.
COc1cc(-c2cnc3c(NC=O)cc(-c4ccccc4Cl)cn23)cc(OC)c1OC,.,.,.,/,/,58.3
Cn1nc(-c2ccccc2)c(CO)c1Oc1cccc(C(F)(F)F)c1,/,.,.,.,.,.
COc1ccc(C(=O)N[C@H](C(=O)Nc2nc3c(s2)CCCC3)C(C)C)cc1,65,.,38,.,.,.
CN(C)/C=C1/N=C(c2ccccc2)OC1=O,.,.,.,/,.,.
CCN(CC(=O)Nc1c(F)cccc1F)C(=O)c1cccc(-n2cccc2)c1,.,.,.,.,/,74.1
O=S(=O)(Nc1ccc(-c2ccc(NS(=O)(=O)c3ccccc3)cc2)cc1)c1ccccc1,.,.,.,.,.,.
COc1ccc(NC(=O)Cc2ccccc2)cc1,57,.,36,.,.,/
S=C(NCCc1ccccc1)Nc1ccc(Nc2ccccc2)cc1,.,.,.,.,.,.
O=C(NC1CC1)c1cc(=O)c2ccccc2o1,.,.,/,.,.,.
CCOc1c(Br)cc(/C=C2/SC(=O)N(CC(=O)N3CCCC3)C2=O)cc1OC,.,.,.,/,/,.
O=C(Nc1nc(-c2cccc(Br)c2)cs1)Oc1ccccc1,45,.,.,.,.,.
CCNC(=O)CC(=O)Nc1ccccc1C(=O)O,.,.,/,.,.,.
C[C@@H]1CN([C@H](C)CO)C(=O)Cc2cc(NC(=O)c3ccncc3)ccc2O[C@@H]1CN(C)Cc1ccc(C(F)(F)F)cc1,.,/,/,/,/,/
CCOC(=O)c1csc(Nc2nc3ccc(F)cc3s2)n1,/,.,38.7,.,.,.
Cc1ccnc(NC(=O)c2cccc(S(=O)(=O)N3CCOCC3)c2)c1,50,.,.,.,.,.
Cn1cc(CNC(=O)c2ccc3nc(Cc4ccccc4F)oc3c2)cn1,/,.,.,84,.,.
COc1ccc(C(C#N)N2CCC(c3ccccc3)=N2)cc1OC (stereo unspecified),/,.,.,.,.,.
O=C1Nc2ccccc2/C1=C/c1cnc(-c2ccccc2)[nH]1,?,.,41,/,.,.
Cc1cc(C)c(NC(=O)Cn2cc3c(n2)CCCC3)c(C)c1,.,.,.,.,.,.
CCC(=O)NC(=S)Nc1ccc(Cl)cn1,.,.,/,.,.,/
C[C@H]1CN([C@@H](C)CO)C(=O)Cc2cc(N(C)C)ccc2O[C@@H]1CN(C)S(=O)(=O)c1cn(C)cn1,.,/,/,/,/,/
O=S(=O)(NC1CCCCCC1)c1ccc(Br)s1,.,.,.,.,88,.
Cc1cc(Cl)n2nc(C)c(-c3ccc(Cl)cc3)c2n1,/,.,.,.,.,.
SMILES,esBAF inh,N-glyco inh,Wnt bcat act,MITF TRPM1 HTS,PfHsp90 set2,Vif imaging
Cn1c(-c2ccc(C(C)(C)C)cc2)n[nH]c1=S,50,.,/,.,.,.
CCCNC(=O)Nc1ccc2c(c1)C(=O)N(C)C[C@H](OC)[C@@H](C)CN(Cc1ccccn1)[C@H](C)CO2,.,/,/,/,/,/
COc1cc(-c2cc(NC=O)c3ncc(-c4ccccc4)n3c2)cc(OC)c1OC,.,.,.,/,/,.
CCc1nc2c(sc3nc4c(cc32)COC(C)(C)C4)c(=O)n1CCN(CC)CC,.,.,.,.,.,.
COc1cc(/C=C/C(=O)NC(=O)c2ccccc2O)ccc1O,?,.,.,83.6,.,.
Nc1nc(N2CCN(C(=O)c3ccco3)CC2)nc2ccc(Br)cc12,/,.,/,104.8,.,.
COC(=O)N/N=C\C=C\c1ccc2c(c1)OCO2,/,.,/,.,.,.
COc1cc(C(=O)Nc2ccc3c(c2)nc(C)n3C)cc(OC)c1OC,.,.,.,.,.,.
CCOc1ccc(NC(=O)c2ccc3nccnc3c2)cc1,/,.,/,89,.,.
CCCc1cc2c(=O)c(-c3ccccn3)c(C)oc2cc1O,.,.,.,.,.,.
COc1ccc(-c2nnc(-c3ccccc3O)o2)cc1,.,.,44.4,.,.,.
Cc1ccc(C(=O)N(CCN2CCCCC2)CC2CCCN(C3CCCC3)C2)s1 (stereo unspecified),/,.,.,95,.,.
COc1ccc(/C=N/N2CCN(c3ccccc3OC)CC2)cc1OC,.,.,/,.,.,.
Cn1cc(Br)c(C(=O)Nc2sc3c(c2C(N)=O)CCCC3)n1,67.2,.,.,85.1,.,.
Cc1ccc(C(=O)NC2CCC(C)CC2)s1 (stereo unspecified),/,.,62.2,.,.,.
CC(=O)N/C(N)=N/c1nc2cc(C)ccc2o1,/,.,.,/,.,.
COc1ccc(CCNC(=O)c2cccc(S(=O)(=O)N3CCCC3)c2)cc1,.,.,.,.,.,.
COC(=O)c1ccc2nc(C)cc(Nc3ccc(N(C)C)cc3)c2c1,.,.,.,.,.,.
COC(=O)c1ccc(Nc2cc(C)nc3ccccc23)cc1,/,.,48,/,.,.
Cc1onc(-c2c(F)cccc2Cl)c1C(=O)Nc1nnc(-c2ccccc2)s1,.,.,.,/,/,.
CCCn1ncc2c(Nc3ccc(C)c(C)c3)ncnc21,66.5,.,.,98.1,.,.
COc1ccc(C(=O)/C=C2/C(=O)Nc3ccccc32)c(OC)c1,/,33.2,.,.,.,.
O=C(N/N=C\c1ccc(CNS(=O)(=O)c2ccc(Cl)cc2)o1)C(=O)Nc1ccc(Oc2ccccc2)cc1,/,51.8,/,.,.,.
Cc1ccc(Cl)cc1N1CCN(C(c2cccnc2)c2nnnn2C2CCCCC2)CC1 (stereo unspecified),.,.,/,.,.,71
CSc1cccc2sc(NC(=O)C3=COCCO3)nc12,57,.,.,.,/,.
COc1ccccc1C(=O)Nc1ccc2c3c(cccc13)CC2,62,.,/,.,.,.

# Compound activity as filed in PubChem.
